# The panel holds about 83,000 compounds, 20% with a hit somewhere; the sample as a whole holds those more often.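 Compound tested at a single concentration for 48 hours in 96-well plates; a percent growth value below 10 was scored as active.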 Activity calls are given as the source filed them.
# Experiments:
# Assay in all cases: NCI-60 one-dose screen, 48 h (100 = growth as untreated, 0 = no growth, -100 = all killed)
# Conditions in all cases: 10 µM unless noted
# RPMI-8226 leukemia = test system: RPMI-8226 leukemia
# OVCAR-8 ovarian = test system: OVCAR-8 ovarian
# OVCAR-5 ovarian = test system: OVCAR-5 ovarian
# SK-OV-3 ovarian = test system: SK-OV-3 ovarian
# IGROV1 ovarian = test system: IGROV1 ovarian
# OVCAR-3 ovarian = test system: OVCAR-3 ovarian
# HS 578T breast = test system: HS 578T breast
# NCI/ADR-RES ovarian = test system: NCI/ADR-RES ovarian
# T-47D breast = test system: T-47D breast
# BT-549 breast = test system: BT-549 breast
# MDA-MB-435 melanoma = test system: MDA-MB-435 melanoma
# SW-620 colon = test system: SW-620 colon
# MCF7 breast = test system: MCF7 breast
# HCC-2998 colon = test system: HCC-2998 colon
# KM12 colon = test system: KM12 colon
# OVCAR-4 ovarian = test system: OVCAR-4 ovarian
# HCT-116 colon = test system: HCT-116 colon
Structure (SMILES),growth (RPMI-8226 leukemia),growth (OVCAR-8 ovarian),growth (OVCAR-5 ovarian),growth (SK-OV-3 ovarian),growth (IGROV1 ovarian),growth (OVCAR-3 ovarian),growth (HS 578T breast),growth (NCI/ADR-RES ovarian),growth (T-47D breast),growth (BT-549 breast),growth (MDA-MB-435 melanoma),growth (SW-620 colon),growth (MCF7 breast),growth (HCC-2998 colon),growth (KM12 colon),growth (OVCAR-4 ovarian),growth (HCT-116 colon)
CC1=N/C(=C\c2cccc(Br)c2)C(=O)O1,108% (inactive),105% (inactive),106% (inactive),102% (inactive),106% (inactive),103% (inactive),107% (inactive),107% (inactive),97.3% (inactive),109% (inactive),107% (inactive),104% (inactive),102% (inactive),111% (inactive),106% (inactive),,
CSc1nc(NCCO)c(C#N)c(-c2cccc(N)c2)n1,99.7% (inactive),98.8% (inactive),,93% (inactive),92% (inactive),113% (inactive),96.5% (inactive),99.8% (inactive),87.8% (inactive),98% (inactive),105% (inactive),103% (inactive),94.7% (inactive),109% (inactive),99.4% (inactive),96.4% (inactive),98.9% (inactive)
O=C(Nc1cccc2c1C(=O)c1cccc(Nc3cccc4c3C(=O)c3cccc(NC(=O)c5ccccc5)c3C4=O)c1C2=O)c1ccccc1,107% (inactive),96.1% (inactive),114% (inactive),101% (inactive),75.6% (inactive),123% (inactive),,105% (inactive),116% (inactive),113% (inactive),,109% (inactive),107% (inactive),114% (inactive),114% (inactive),118% (inactive),109% (inactive)
O=C(/C=C/c1cc2ccccc2[nH]c1=O)/C=C/c1cc2ccccc2[nH]c1=O,-16.8% (active),4.07% (active),15.6% (inactive),8.82% (active),-23.6% (active),-58% (active),19.9% (inactive),57.2% (inactive),15.2% (inactive),-45.5% (active),-41.6% (active),-39.5% (active),-42.3% (active),-88.9% (active),-83.7% (active),,-71.1% (active)
Cc1csc2ccc(Cl)cc12,109% (inactive),,102% (inactive),96.5% (inactive),104% (inactive),111% (inactive),104% (inactive),103% (inactive),104% (inactive),104% (inactive),103% (inactive),102% (inactive),98.3% (inactive),109% (inactive),111% (inactive),,106% (inactive)
COc1ccc(-c2c3c(nc4n[nH]c(-c5ccc(Cl)cc5)c24)-c2ccccc2C(=O)C3=O)cc1,-11.4% (active),3.87% (active),51.5% (inactive),42.5% (inactive),,-17.2% (active),7.1% (active),-3.63% (active),17% (inactive),20.5% (inactive),-86.2% (active),-66.1% (active),1.77% (active),-25.5% (active),-20.6% (active),23% (inactive),-44.5% (active)
CN1CCN(Cc2ccc(NC(=O)c3cncc(C#Cc4c(N)ncc5ccc(C#N)cc45)c3)cc2C(F)(F)F)CC1,-23% (active),-40% (active),-84.5% (active),127% (inactive),-53.6% (active),90.9% (inactive),50.8% (inactive),-30.5% (active),65% (inactive),92.3% (inactive),-93.8% (active),-69.2% (active),-69.7% (active),78.5% (inactive),-41.8% (active),,-22% (active)
C=C1CCC2C3(C)COC(C)(C)OC3CCC2(C)C1C/C=C1/C(=O)OCC1OC(C)=O (centres undefined),-42% (active),-5.77% (active),38.3% (inactive),97.4% (inactive),69.6% (inactive),-9.88% (active),12% (inactive),51% (inactive),27.7% (inactive),52.9% (inactive),27.1% (inactive),-38.8% (active),16.5% (inactive),100% (inactive),10.1% (inactive),,-21.1% (active)
O=C(Cn1cc(CN2C(=O)c3ccccc3S2(=O)=O)nn1)Nc1ccc([N+](=O)[O-])cc1Cl,107% (inactive),95.3% (inactive),,73.5% (inactive),103% (inactive),105% (inactive),92.9% (inactive),89.3% (inactive),76.9% (inactive),103% (inactive),103% (inactive),98.1% (inactive),83% (inactive),98.4% (inactive),93.8% (inactive),115% (inactive),103% (inactive)
O=C(O)C(O)C(O)C(=O)O.[NH-]C1CCCCC1[NH-].[Pt+2] (centres undefined),110% (inactive),,108% (inactive),105% (inactive),106% (inactive),107% (inactive),109% (inactive),107% (inactive),105% (inactive),108% (inactive),104% (inactive),95% (inactive),91.9% (inactive),104% (inactive),96.4% (inactive),106% (inactive),95.1% (inactive)
CCC(c1ccc(O)cc1)C(CC)c1ccc(O)c(F)c1 (centres undefined),63.7% (inactive),98.4% (inactive),,99% (inactive),83% (inactive),85.3% (inactive),73.9% (inactive),81.8% (inactive),65.8% (inactive),92.9% (inactive),75.1% (inactive),93.7% (inactive),103% (inactive),96.4% (inactive),82.6% (inactive),75.3% (inactive),59% (inactive)
Cc1cc2c(cc1C)NC1=C(N2)OC(c2c3ccccc3cc3ccccc23)C1=O (centres undefined),30.6% (inactive),-27.4% (active),13.9% (inactive),52% (inactive),17.4% (inactive),23.3% (inactive),32.5% (inactive),-41.7% (active),,0.106% (active),-7.13% (active),19.3% (inactive),5.73% (active),7.57% (active),9.94% (active),75.5% (inactive),-5.82% (active)
COc1ccc(C2Nc3ccccc3-n3cccc32)cc1 (centres undefined),89.4% (inactive),96.6% (inactive),,99.9% (inactive),71.3% (inactive),96.1% (inactive),93.2% (inactive),89.9% (inactive),84.2% (inactive),97.1% (inactive),103% (inactive),100% (inactive),95.7% (inactive),103% (inactive),98.7% (inactive),,94% (inactive)
